# From PubChem
# Hits are enriched below; roughly 9.2% of the tested compounds scored in any of these assays.
# ELG1 genotox = genotoxicity induction in ELG1-luciferase HEK293T cells; HEK293T ELG1-luciferase reporter, luminescence, 16 h; Potency, µM (series often up to 46 µM), for the others: at the highest dose activity change, positive = activation, hits mostly activators; 330,000 compounds, 1.3% hits; AID 504466; note: % of control where 0% means no effect; nearly all actives have a fitted effect of over 60% in size
#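 ELG1-luciferase HEK293T cells, 2,000/well; compound pinned in; 16 hr, 37 °C, 5% CO2; ONE-Glo, 30 min RT; luminescence on CCD imager.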
# NPC1 promoter act = NPC1 promoter activation; 320,000 compounds, 2.4% hits; Huh7 NPC1 promoter luciferase reporter, 24 h; Potency, µM (titrated, usually from 9.22 µM), without a hit: at the top dose activation, usual class: activators; note: % of control where 0% means no effect; nearly all actives have a fitted effect of over 60% in size
#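 Huh7 reporter cells (NPC1 promoter driving luciferase) are dosed with compound for 24 h at 37 °C, 5% CO2; luciferase detection reagent is then added and luminescence measured after 10 min at ambient temperature.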
# ELG1 repair inh = blocks ELG1-dependent DNA repair in HEK293T cells | HEK293T ELG1-luciferase reporter, luminescence, 16 h; DNA damage induced by 5-fluorouridine | Potency, µM (highest dose often 46.1 µM), for inactives: top-dose activity change, negative = inhibition, hits mostly inhibitors | 330,000 compounds, 2.3% hits | AID 504467; note: % is set by controls: 0 for no effect and ±100 for the full control effect; nearly all actives have a fitted effect of over 55% in size
#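 Quantitative HTS, concentration-response format. 2,000 cells/well co-treated with 5-fluorouridine and compound, 16 hr in 5% CO2 at 37 °C; ONE-Glo luminescence read after 30 min.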
# SMN2 splice enh = SMN2 splice variant enhancement; HEK293 SMN2-luciferase splicing reporter, luminescence, 30-36 h; Potency, µM (titrated, usually from 46.1 µM), without a hit: top-dose activity change, positive = activation, hits mostly activators; 210,000 compounds, 2.8% hits; note: % of control where 0% means no effect; nearly all actives have a fitted effect of over 55% in size
#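 HEK293 cells carry an SMN2 […]–luciferase reporter in which exon 7 inclusion puts luciferase in frame. Cells were plated 10-12 h before compound addition, then incubated 30-36 h at 37C. ONE-Glo luminescence was read; sodium butyrate at 4.5 mM final served as control.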
# FLuc modulator = firefly luciferase modulation, counter-screen for miR-21 project; P08659; purified FLuc, Km substrates, luminescence inhibition; Potency, µM (highest dose often 57.5 µM), for the others: at the top dose activity change, negative = inhibition, hits mostly inhibitors; 360,000 compounds, 6.9% hits; AID 588342;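 note: plate controls were vehicle for no effect and reference inhibitor for full effect; nearly all actives have a fitted effect of over 55% in size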
# Target sequence (P08659 whole entry, looked up): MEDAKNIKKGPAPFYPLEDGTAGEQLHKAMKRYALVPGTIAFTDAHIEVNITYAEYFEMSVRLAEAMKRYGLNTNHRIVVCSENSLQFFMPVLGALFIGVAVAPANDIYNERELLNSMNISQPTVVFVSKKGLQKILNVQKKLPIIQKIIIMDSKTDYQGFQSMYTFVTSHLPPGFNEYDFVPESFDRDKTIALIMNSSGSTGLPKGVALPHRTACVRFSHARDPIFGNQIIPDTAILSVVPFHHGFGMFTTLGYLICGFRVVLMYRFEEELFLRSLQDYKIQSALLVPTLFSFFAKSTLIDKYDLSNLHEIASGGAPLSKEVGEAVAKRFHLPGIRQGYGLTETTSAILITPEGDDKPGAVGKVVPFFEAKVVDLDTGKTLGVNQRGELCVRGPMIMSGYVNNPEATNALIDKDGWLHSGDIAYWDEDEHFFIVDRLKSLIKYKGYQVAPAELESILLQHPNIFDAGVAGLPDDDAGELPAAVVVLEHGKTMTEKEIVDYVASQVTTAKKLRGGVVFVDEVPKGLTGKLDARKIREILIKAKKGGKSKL
#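 Purified P. pyralis luciferase, 10 nM final, with Km-level 10 uM D-luciferin and 10 uM ATP in 50 mM Tris acetate pH 7.5, 10 mM Mg acetate, 0.01% Tween-20, 0.05% BSA; 6-point qHTS titration about 60 µM downward; luminescence read.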
# Rab9 promoter act = activators of Rab9 promoter; Huh7 Rab9 promoter-luciferase reporter, luminescence, 24 h; Potency, µM (titrated, usually from 9.22 µM), for the others: at the highest dose activation, negative = inhibition, usual class: activators; 320,000 compounds, 2.8% hits; note: % of control where 0% means no effect; nearly all actives have a fitted effect of over 60% in size
#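 Huh7 cells stably carrying Rab9 promoter–luciferase reporter, plated 1500 cells/well, compound added after 2 h and incubated 24 h at 37 °C; luciferase luminescence then read after 10 min with detection reagent.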
# Numbers without * were called inactive; ? = inconclusive; . = not tested or not shown; [ ] = dose if it differs, or a comment. Calls come from the whole dose curve; as a rule, active = well fitted curve in the direction sought with a large enough effect; inconclusive = small, poorly fitted or top-dose-only effect, or another doubt; inactive = no such curve, though single readings can be large; an effect the other way counts as inactive or inconclusive. Potency is the fitted concentration of half-maximal effect.
SMILES,ELG1 genotox,NPC1 promoter act,ELG1 repair inh,SMN2 splice enh,FLuc modulator,Rab9 promoter act
COc1ccc(CCNC(=O)C2CCCN(S(=O)(=O)c3ccc4c(c3)oc(=O)n4C)C2)cc1OC (stereo unspecified),.,.,.,-7%,-6%,.
COc1ccc(C(=O)Nc2cc(OC)nc(OC)n2)cc1,?,2.2µM*,?,7.9µM*,4.3µM*,0.79µM*
COc1ccc(C(=O)OCC(=O)c2ccc(CNC(C)=O)s2)cc1,1%,9%,?,.,11µM*,23%
CCc1ccc(-n2nc3cc(C)c(N)cc3n2)cc1,0.41µM*,0.32µM*,?,.,0.19µM*,0.13µM*
N#Cc1c(NC(=S)NC(=O)c2ccccc2)sc2c1CCC2,?,19%,?,-17%,-17%,?
COc1ccc(OC)c(S(=O)(=O)Nc2cc3c(cc2C)n(C)c(=O)c(=O)n3C)c1,.,.,.,.,-2%,.
CSc1ncccc1C(=O)OCC(=O)c1ccc(Br)s1,-2%,0%,0%,2%,12µM*,9%
Cc1oc(=O)c(NC(=O)c2ccc(Cl)cc2)cc1C(=O)c1ccccc1,7%,0%,?,-5%,-17%,2%
O=C(COc1ccc2c(c1)oc(=O)c1ccccc12)NCCN1CCOCC1,1%,-3%,?,.,-9%,0%
COc1cc(C(C)=O)ccc1COc1ccc(C(=O)OCC(N)=O)cc1OC,3%,0%,?,-36%,12µM*,-2%
COc1ccc(/C=N/NC(=S)Nc2cc(S(=O)(=O)N3CCOCC3)ccc2N2CCOCC2)cc1O,-8%,-1%,7.3µM*,16%,?,-4%
N=c1oc2cc(O)ccc2cc1C(=O)Nc1ccc(F)cc1,?,?,?,.,2.7µM*,3.5µM*
CC(/C=N/NC(=O)c1cccnc1)=C\c1ccco1,14%,16%,?,?,-2%[2.3 µM],?
Cc1nc2nc(NC(=O)C(C)(C)C)[nH]n2c(=O)c1Cc1ccccc1,.,.,.,10%,-18%,.
CCc1ccc(OCC(=O)Nc2ncn[nH]2)cc1,?,?,?,?,13µM*,4.5µM*
COc1cc(OC)c(NC(=O)C(c2ccccc2)N2Cc3ccccc3C2=O)cc1Cl (stereo unspecified),.,.,.,.,0%,.
CCOC(=O)C1CCN(c2ncnc3c2nc2n3CCCCC2)CC1,.,.,.,.,-1%,.
Cc1cccnc1Sc1c([N+](=O)[O-])ncn1C,-3%,-27%,10%,-11%,-2%,-1%
COc1cc(OC)cc(-c2nnc(Nc3nc4c(F)cccc4s3)o2)c1,-15%,6%,0%,2%,?,5%
COc1ccc(/C=N/NC(=O)c2cccc(NC(=O)c3ccccc3Cl)c2)cc1,0%,-19%,?,.,5.4µM*,-2%
C/C=C(\C)C(=O)N1CC2(CC(c3cccc(NC(=O)COc4ccc(Cl)cc4)c3)=NO2)C[C@@H]1C(N)=O (stereo partly specified),0%,-7%,-2%,.,15µM*,-7%
COc1cccc(NC(=O)c2cnsn2)c1,?,29%,?,-12%,?,15%
COc1ccc(N(CC(=O)N2CCN(c3ccccc3F)CC2)S(=O)(=O)c2ccc(C)cc2)cc1,-5%,-1%,-19%,.,1%,1%
COCCN(C(=O)COC(=O)/C=C/c1cccc(OC)c1)c1c(N)n(CC(C)C)c(=O)[nH]c1=O,3%,-2%,24%,.,4%,-3%
CCN(CC)C(=O)COc1ccc(N(C)S(=O)(=O)c2ccc(NC(C)=O)cc2)cc1,0%,0%,?,.,-1%,-2%
SMILES,ELG1 genotox,NPC1 promoter act,ELG1 repair inh,SMN2 splice enh,FLuc modulator,Rab9 promoter act
O=C(O)Cc1ccc(NC(=O)c2cnccn2)cc1,0%,-1%,11%,-7%,?,0%
O=C(Nc1ccc(N2CCCC2)cc1)c1ccc2ccccc2c1,?,?,?,2.5µM*,1.3µM*,0.89µM*
O=C1N[C@H](Cc2ccccc2)COC(=O)[C@H](Cc2ccc(F)cc2)CC/C=C/C[C@@H]1CC(=O)N(CCO)Cc1ccccc1,-12%,.,21µM*,.,.,.
Cc1ccc2nc(SCC(=O)N3CCCC3)[nH]c2c1,3.7µM*,2µM*,?,11µM*,6.7µM*,1.4µM*
O=C(N/N=C/c1ccoc1)c1ccccc1,?,16%,?,.,27µM*,3%
c1ccc(NC2=Nc3cccc4cccc2c34)cc1,14%,1%,?,-44%,15µM*,-2%
Cc1nc(-c2ccc([N+](=O)[O-])cc2)nc2[nH]ccc(=O)c12,?,1.1µM*,?,.,5.4µM*,1.1µM*
O=[N+]([O-])c1cccc(/C=N/Nc2nccnc2Cl)c1,?,2.8µM*,?,?,12µM*,2µM*
CC(C)(C)c1ccc(OC(=O)c2ccccc2)cc1,9%,-13%,?,.,2.4µM*,-3%
CCOC(=O)Cc1cc(=O)n(-c2nc3ccccc3s2)[nH]1,2%,-4%,13%,12%,24µM*,6%
O=C(/C=C/Nc1cccc(F)c1)c1ccco1,3.2µM*,?,?,13µM*,2.1µM*,2.5µM*
COc1ccc(OC)c(NC(=O)c2cccnc2)c1,3%,-5%,11%,.,-4%,-1%
Cn1c(N)c(C(=O)Nc2ccc3ccccc3c2)sc1=S,?,1.8µM*,?,?,?,2.2µM*
CC(=O)n1cc(/C=C2/N=C(c3ccccc3)OC2=O)c2ccccc21,1%,-2%,13%,-2%,5.4µM*,-1%
CN(C)S(=O)(=O)c1ccc(N2CCCC2)c(C(=O)Nc2nc(-c3cc(F)ccc3F)cs2)c1,0%,-4%,?,-1%,-2%,1%
O=C(CCS(=O)(=O)c1cccc2nonc12)Nc1c(F)cccc1F,.,.,.,-6%,-6%,.
CN(C)CCCNC(=O)/C(=N\O)c1ccccc1,2%,-2%,3%,-7%,6%,9%
CC(C)c1ccc2nc(N)sc2c1,-8%,1.6µM*,?,13µM*,6.7µM*,2µM*
Nc1nn2cc(-c3ccccc3)nc2c2ccccc12,5.2µM*,?,?,4.5µM*,1.9µM*,3.2µM*
CCOC(=O)/C(=C/c1ccc(N2CCC(c3ccccc3)=N2)cc1)C(C)=O,21µM*,?,?,-70%,-6%,?
CCOC(=O)c1ccc(Oc2nc(OC)cc(OC)n2)cc1,0%,1%,-1%,6%,-14%,1%
